Assay results as given in PubChem BioAssay (NCI).
“And” between values parts separate entries of the source, which are not always exact repeats. Identical values can stand only once. Compounds without any hit were thinned out: in the full panel of roughly 79,000, 15% have a hit. The source holds several records for some structures; these can differ, active in one and inactive in another. The source made the active and inactive calls. Cut-off read from the data, not from the text of the source: active = growth inhibition above about 70%; inactive = the rest.

Columns and labels:
[1] = NCI Yeast Anticancer Drug Screen. Data for the rad50 strain (AID 155);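 note: 0% = growth of vehicle-only cultures of the same strain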; details: S. cerevisiae rad50 strain growth inhibition, stronger effect = higher value
Method in brief: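 Readout: growth inhibition relative to vehicle-treated cultures. Compound exposure was carried out in a genetically defined yeast strain deficient in DNA damage repair.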

[2] = NCI Yeast Anticancer Drug Screen. Data for the mec2-1 strain (AID 157); details: S. cerevisiae mec2-1 strain, stronger effect = higher value
Method in brief: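 Cells of the genetically defined mec2-1 yeast strain are incubated with test compound. Inhibition of growth is calculated against vehicle-treated controls.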

[3] = NCI Yeast Anticancer Drug Screen. Data for the sgs1 mgt1 strain (AID 161);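 note: 0% = growth of cultures given vehicle only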; details: S. cerevisiae sgs1 mgt1 strain, stronger effect = higher value
Method in brief: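 Inhibition of yeast growth, normalised to vehicle-treated controls, is reported for a strain bearing genetic alterations in DNA damage repair.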

[4] = NCI Yeast Anticancer Drug Screen. Data for the cln2 rad14 strain (AID 165);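 note: 0% = growth equal to vehicle treated cultures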; details: S. cerevisiae cln2 rad14 strain, stronger effect = higher value
Method in brief: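 The screen exposed genetically defined yeast (cln2 rad14) to test compounds and scored growth inhibition relative to vehicle-treated controls.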

[5] = NCI Yeast Anticancer Drug Screen. Data for the bub3 strain (AID 167); details: S. cerevisiae bub3 mutant strain, stronger effect = higher value
Method in brief: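 Readout: yeast growth inhibition, expressed relative to vehicle-only wells. The test organism is a mutant strain from a panel with lesions in DNA repair or checkpoint genes.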

[6] = NCI Yeast Anticancer Drug Screen. Data for the mlh1 rad18 strain (AID 175); details: S. cerevisiae mlh1 rad18 strain growth inhibition, stronger effect = higher value
Method in brief: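 Compound-treated yeast growth, normalised to vehicle controls. Strain bears defined DNA repair mutations.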

[7] = at 5.0 µM (retest, dose inferred, filed as 0.5)
[8] = at 50.0 µM (retest, dose inferred, filed as 5.0)

Measured: growth inhibition

O=C(NNC(=O)c1ccccc1O)c1ccccc1O
inactive: [1]; [7] 4% | [1]; [8] 14% | [1]; at 50.0 µM 56.1% | [2]; [7] 2% | [2]; [8] 34% | [2]; at 50.0 µM 37.3% | [3]; [7] 8% | [3]; [8] 32% | [3]; at 50.0 µM 61% | [4]; [7] -4% | [4]; [8] -2% | [4]; at 50.0 µM 35.9% | [5]; [7] 2% | [5]; [8] 19% | [6]; [7] 5% | [6]; [8] 33% | [6]; at 50.0 µM 49.8%
active: [5]; at 50.0 µM 74.2%

OC1CCC(O)CC1 (centres undefined)
73.8% (active) and 21.8% (inactive): [1]; at 50.0 µM
inactive: [1]; [7] -1% | [1]; [8] 42% | [2]; [7] -3% | [2]; [8] 3% | [2]; at 50.0 µM 20.2% and -13.1% | [3]; [7] 0% | [3]; [8] 5% | [4]; [7] 2% | [4]; [8] -3% | [4]; at 50.0 µM 8.65% and -1.45% | [5]; [7] 0% | [5]; [8] 4% | [5]; at 50.0 µM 11% and -1.95% | [6]; [7] 0% | [6]; [8] 10% | [6]; at 50.0 µM 67.3% and 22%
70.2% (active) and -6.75% (inactive): [3]; at 50.0 µM

c1cc2c3c(cccc3c1)-c1cnccc1-2
active: [1]; at 50.0 µM 91.1% | [2]; [8] 84% | [2]; at 50.0 µM 92.7% | [3]; [8] 97% | [3]; at 50.0 µM 92.9% | [4]; [8] 97% | [4]; at 50.0 µM 90.8% | [5]; [8] 98% | [5]; at 50.0 µM 92.3% | [6]; [8] 73% | [6]; at 50.0 µM 91.8%
inactive: [1]; [7] 31% | [1]; [8] 54% | [2]; [7] 36% | [3]; [7] -6% | [4]; [7] 48% | [5]; [7] 16% | [6]; [7] 35%

Clc1nc2nc(Cl)c(Cl)n2nc1Cl
active: [1]; at 50.0 µM 98.5% | [2]; at 50.0 µM 99.7% | [3]; at 50.0 µM 99.5% | [4]; at 50.0 µM 98.8% | [5]; at 50.0 µM 99.3% | [6]; at 50.0 µM 99.5%
inactive: [1]; [7] -4% | [1]; [8] -5% | [2]; [7] -3% | [2]; [8] -7% | [3]; [7] -2% | [3]; [8] -11% | [4]; [7] 4% | [4]; [8] -1% | [5]; [7] -5% | [5]; [8] -8% | [6]; [7] -8% | [6]; [8] -4%

Oc1ccc(Cc2ccccc2)cc1
inactive: [1]; [7] 1% | [1]; [8] 14% | [1]; at 50.0 µM 63.6% | [2]; [7] -3% | [2]; [8] 14% | [2]; at 50.0 µM 34% | [3]; [7] -4% | [3]; [8] 15% | [3]; at 50.0 µM 23.8% | [4]; [7] -5% | [4]; [8] -12% | [4]; at 50.0 µM -18.6% | [5]; [7] -2% | [5]; [8] 6% | [5]; at 50.0 µM 42.2% | [6]; [7] 2% | [6]; [8] 11%
active: [6]; at 50.0 µM 72.2%

Nc1ncnc2c1ncn2CCCl
inactive: [1]; [7] 2% | [1]; [8] -4% | [1]; at 50.0 µM 8.2% | [2]; [7] -2% | [2]; [8] 5% | [2]; at 50.0 µM -1.35% | [3]; [7] 2% | [3]; [8] 10% | [3]; at 50.0 µM 14.3% | [4]; [7] -7% | [4]; [8] 5% | [4]; at 50.0 µM -6.85% | [5]; [7] -2% | [5]; [8] 6% | [5]; at 50.0 µM 32.4% | [6]; [7] -2% | [6]; [8] -4% | [6]; at 50.0 µM 50.2%

COc1ccc(Oc2ccccc2N)cc1
active: [1]; [8] 93% | [1]; at 50.0 µM 83.7% | [2]; [8] 95% | [3]; [8] 93% | [4]; [8] 95% | [4]; at 50.0 µM 88.3% | [5]; [8] 93% | [6]; [8] 96% | [6]; at 50.0 µM 90.5%
inactive: [1]; [7] 0% | [2]; [7] -1% | [2]; at 50.0 µM 59.3% | [3]; [7] -2% | [3]; at 50.0 µM 69.3% | [4]; [7] -8% | [5]; [7] 6% | [5]; at 50.0 µM 63.4% | [6]; [7] -3%

COc1ccc(NC(=O)C(=O)NO)c(OC)c1
active: [1]; [8] 94% | [1]; at 50.0 µM 90.8% | [2]; [8] 96% | [2]; at 50.0 µM 91.1% | [3]; [8] 94% | [3]; at 50.0 µM 91% | [4]; [8] 94% | [4]; at 50.0 µM 87.9% | [5]; [8] 93% | [5]; at 50.0 µM 91.2% | [6]; [8] 95% | [6]; at 50.0 µM 87.9%
inactive: [1]; [7] 19% | [2]; [7] -2% | [3]; [7] 9% | [4]; [7] -10% | [5]; [7] 4% | [6]; [7] -28%
